Pf Dd2 inh: blocks growth of Plasmodium falciparum Dd2 parasites | P. falciparum Dd2 growth, SYBR Green, 72 h; stronger effect = lower value | activity change, % at 10 µM | 2.3% of 94,000 active | AID 1159554; in the data active = activity change below about -80%; inconclusive = no clear call, values can overlap the other calls
C diff growth: inhibitors of Clostridium difficile growth. growth activity, negative = inhibition, % at 16 µg/mL (by protocol). Clostridium difficile clinical isolate growth, OD600, 24 h; stronger effect = lower value. 0.25% of 86,000 active. AID 1259249;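 active = mean growth activity at or below -80% and every replicate also at or below -80%; inconclusive = mean at or below -80% but some replicate above -80%; inactive = mean growth activity above -80%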;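 note: 0% = DMSO wells and -100% = levofloxacin 16 µg/mL wells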
T cruzi growth-1: inhibitors of T. cruzi proliferation. T. cruzi beta-gal in NIH3T3, GalScreen luminescence, 90 h. inhibition, % at 8.34 µM. 5.9% of 77,000 active. AID 624255;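 active = mean inhibition above about 93%, with at least 55% of replicates each passing it, limit read from the data, passing the limit was not always enough; inconclusive = only one of those two conditions holds; inactive = neither condition holds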
T cruzi growth-2: Trypanosoma cruzi proliferation inhibition | shares compounds with T cruzi growth-1 | T. cruzi beta-gal in NIH3T3, GalScreen luminescence, 90 h | inhibition, % at 8.35 µM | 72% of 5,600 active | AID 651739;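 active = mean replicate inhibition above about 95% and at least 55% of replicates individually reaching it, limit read from the data; inconclusive = only one of the two criteria is met; inactive = neither criterion is met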
T cruzi growth-3: inhibitors of T. cruzi proliferation; AID 651740; 21% of 5,600 active; inhibition, % at 2.09 µM; shares compounds with T cruzi growth-1; T. cruzi beta-gal in NIH3T3, GalScreen luminescence, 90 h;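 active = mean inhibition above about 95%, with at least 55% of replicates also reaching it, limit read from the data; inconclusive = meets just one of the two conditions; inactive = meets neither condition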;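 note: plate controls were neutral control median for no effect and positive control median for full effect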
3T3 cytotox: cytotoxicity in mouse NIH/3T3 fibroblasts | shares compounds with T cruzi growth-1 | NIH/3T3 viability, CellTiter-Glo ATP luminescence, 90 h | cytotoxicity (signal decrease), % at 8.35 µM | 14% of 5,600 active | AID 651742;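 active = mean signal decrease across replicates above about 35% based on untreated-well scatter, with enough replicates individually passing, limit read from the data; inconclusive = no rule stated though some were filed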;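 note: 0% = median of neutral control wells and 100% = median of positive control wells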
3T3 cytotox 2: kills mouse NIH/3T3 fibroblasts; inhibition, % at 24.9 µM; shares compounds with T cruzi growth-1; 56% of 5,600 active; NIH/3T3 viability, CellTiter-Glo ATP luminescence, 90 h; AID 651744;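 active = mean loss of cell viability signal at or above a set limit, and enough replicates individually reaching it; inconclusive = meets only the mean limit or only the replicate share; inactive = meets neither condition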;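 note: 0% = median of neutral control wells and 100% = median of positive control wells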
* hit, by the source's call; ? = inconclusive; nt = not tested or not shown; ! = a repeat was not active. A selection: hits, their analogues and other compounds. The true share with any hit is near 6.7%.

SMILES	Pf Dd2 inh	C diff growth	T cruzi growth-1	T cruzi growth-2	T cruzi growth-3	3T3 cytotox	3T3 cytotox 2
COc1ccc2c3c([nH]c2c1)[C@H](CO)N(C(=O)NC(C)C)CC31CCN(C(=O)NC(C)C)CC1	9	1	nt	nt	nt	nt	nt
C[C@@H]1CCCCO[C@@H](CN(C)S(=O)(=O)c2ccccc2)[C@H](C)CN([C@@H](C)CO)C(=O)c2cc(NS(=O)(=O)c3ccc(Cl)cc3)ccc2O1	-1	-8	116*	101*	78	-6	-6
Cc1ccc(S(=O)(=O)Nc2ccc3c(c2)C(=O)N([C@@H](C)CO)C[C@@H](C)[C@@H](CN(C)S(=O)(=O)c2ccccc2)OCCCC[C@@H](C)O3)cc1	-50	-5	108*	110*	79	-6	7
C[C@H](CO)N1C[C@H](C)[C@H](CN(C)Cc2ccc(-c3ccccc3)cc2)Oc2c(NC(=O)c3ccc(-c4nccs4)cc3)cccc2C1=O	-52	26	73	nt	nt	nt	nt
C[C@@H]1CN([C@@H](C)CO)C(=O)Cc2cc(NC(=O)Nc3ccc(F)cc3)ccc2O[C@H]1CN(C)S(=O)(=O)c1ccccc1	-9	-1	-3	nt	nt	nt	nt
O=C1CN(Cc2ccc(F)cc2)C[C@@H]2[C@@H](c3ccc(Br)cc3)[C@@H](CO)N12	39	6	nt	nt	nt	nt	nt
COc1ccc(NC(=O)N(C)C[C@H]2OCCCC[C@@H](C)Oc3ccc(N(C)C)cc3C(=O)N([C@H](C)CO)C[C@@H]2C)cc1	10	-3	105*!	53	11	21	34*
CN1c2ccc(-c3cccc(C#N)c3)cc2[C@@H]2[C@@H](CCN2C(=O)Nc2cc(F)ccc2F)[C@@H]1CO	-23	6	?	100*	93	22	13
C[C@H](CO)N1C[C@H](C)[C@@H](CN(C)C(=O)Nc2ccc3c(c2)OCO3)OCCCC[C@H](C)Oc2ccc(NC(=O)c3ccncc3)cc2C1=O	20	1	49	nt	nt	nt	nt
C[C@@H]1CN([C@@H](C)CO)S(=O)(=O)c2ccc(C#CCN(C)C)cc2O[C@H]1CN(C)Cc1ccccc1	-54	-3	109*	105*	98*	32	104*
COc1ccc(S(=O)(=O)N(C)C[C@H]2Oc3ccc(NS(C)(=O)=O)cc3CC(=O)N([C@@H](C)CO)C[C@@H]2C)cc1	20	3	47	nt	nt	nt	nt
Cc1ccccc1S(=O)(=O)N1CC[C@@H]2[C@H](CO)Nc3ccc(-c4ccccc4)cc3[C@@H]21	1	17	107*	102*	?	12	104*
CN1c2ccc(-c3ccc(F)cc3)cc2[C@@H]2[C@@H](CCN2C(=O)c2ccncc2)[C@@H]1CO	7	7	68	nt	nt	nt	nt
C[C@@H]1CCCCO[C@@H](CN(C)C(=O)Nc2ccc(C(F)(F)F)cc2)[C@H](C)CN([C@@H](C)CO)C(=O)c2cc(NC(=O)Nc3ccc(C(F)(F)F)cc3)ccc2O1	8	18	116*	99*	113*	-17	-25
C[C@H](CO)N1C[C@H](C)[C@H](CN(C)Cc2cccc(F)c2)Oc2cc(-c3ccccc3)ccc2S1(=O)=O	-40	13	120*	108*	69	25	104*
CCCNC(=O)N1[C@H](CO)[C@@H](c2ccccc2)[C@@H]1CNC(=O)c1ccccc1	-30	-1	75	nt	nt	nt	nt
COc1cccc(C#Cc2ccc([C@H]3[C@@H](C#N)N(C(=O)C4CC4)[C@@H]3CO)cc2)c1	-37	1	100*	99*	107*	0	16
C[C@@H]1CCCCO[C@@H](CN(C)C(=O)Nc2ccccc2)[C@H](C)CN([C@@H](C)CO)C(=O)c2cc(NC(=O)Nc3ccc4c(c3)OCO4)ccc2O1	13	5	33	nt	nt	nt	nt
C[C@@H]1CCCCO[C@H](CN(C)C(=O)Nc2cccc3ccccc23)[C@H](C)CN([C@@H](C)CO)C(=O)c2cc(NC(=O)Nc3ccccc3)ccc2O1	-50	4	96	nt	nt	nt	nt
CO[C@H](CN(C)Cc1cc(F)ccc1F)[C@@H](C)CN(C(=O)Nc1ccc(F)cc1)[C@@H](C)CO	-25	nt	-20	nt	nt	nt	nt
COCC(=O)Nc1ccc2c(c1)OC[C@@H](C)N(C(=O)c1ccccn1)C[C@@H](C)[C@H](OC)CN(C)C2=O	11	-1	-22	nt	nt	nt	nt
CC(C)C#Cc1ccc([C@H]2[C@@H](C#N)N(C(=O)C3CC3)[C@@H]2CO)cc1	7	-3	79	nt	nt	nt	nt
COc1ccccc1NC(=O)N1CCCCN2[C@H](CO)[C@@H](c3ccc(-c4ccccc4)cc3)[C@@H]2C1	-55	30	107*	108*	116*	24	105*
N#Cc1cccc(-c2ccc([C@@H]3[C@@H](CO)N4CCCCN(C(=O)Nc5ccccc5)C[C@@H]34)cc2)c1	0	16	108*	107*	70	42*	93*
C[C@H]1CN([C@@H](C)CO)S(=O)(=O)c2ccc(Br)cc2O[C@@H]1CN(C)Cc1ccccc1	4	4	97*!	100*	92	?	107*
COc1ccccc1C#Cc1ccc([C@@H]2[C@@H](C#N)N(C(=O)C3CCCCC3)[C@@H]2CO)cc1	-51	-3	nt	nt	nt	nt	nt
COc1ccc(NC(=O)Nc2ccc3c(c2)C(=O)N([C@@H](C)CO)C[C@H](C)[C@@H](CN(C)Cc2ccc(C(=O)O)cc2)OCCCC[C@@H](C)O3)cc1	47	8	45	nt	nt	nt	nt
C[C@@H]1CCCCO[C@@H](CN(C)CC2CCCCC2)[C@H](C)CN([C@@H](C)CO)C(=O)c2cc(NC(=O)CCC(F)(F)F)ccc2O1	-11	18	?	?	20	9	18
COCC#Cc1ccc2c(c1)O[C@H](CN(C)Cc1ccccc1F)[C@H](C)CN([C@@H](C)CO)S2(=O)=O	-19	-1	-25	nt	nt	nt	nt
O=C(C[C@H]1CC[C@@H](NS(=O)(=O)c2ccccc2)[C@@H](CO)O1)NCc1ccncn1	-2	5	123*	101*	17	2	3
